Inconclusive results are not listed. A number with no mark means an inactive call. Active and inactive are the calls of the source. Calls come from the whole dose curve.
Target: Nucleoprotein (Lymphocytic choriomeningitis virus (strain Armstrong)) (UniProt P09992)
Test: qHTS for Inhibitors of the Functional Ribonucleoprotein Complex (vRNP) of Lymphocytic Choriomeningitis Arenaviruses (LCMV): LCMV Primary Screen - GLuc reporter signal (AID 1347086); note: nearly all actives have a fitted effect of over 70% in size
Details: LCMV minigenome vRNP cell assay, Gaussia luciferase reporter; series mostly up to 57.5 µM; activity change, negative = inhibition: at the top concentration
% is set by controls: 0 for no effect and ±100 for the full control effect.

Sequence of Nucleoprotein (Lymphocytic choriomeningitis virus (strain Armstrong)) (P09992 whole entry, looked up): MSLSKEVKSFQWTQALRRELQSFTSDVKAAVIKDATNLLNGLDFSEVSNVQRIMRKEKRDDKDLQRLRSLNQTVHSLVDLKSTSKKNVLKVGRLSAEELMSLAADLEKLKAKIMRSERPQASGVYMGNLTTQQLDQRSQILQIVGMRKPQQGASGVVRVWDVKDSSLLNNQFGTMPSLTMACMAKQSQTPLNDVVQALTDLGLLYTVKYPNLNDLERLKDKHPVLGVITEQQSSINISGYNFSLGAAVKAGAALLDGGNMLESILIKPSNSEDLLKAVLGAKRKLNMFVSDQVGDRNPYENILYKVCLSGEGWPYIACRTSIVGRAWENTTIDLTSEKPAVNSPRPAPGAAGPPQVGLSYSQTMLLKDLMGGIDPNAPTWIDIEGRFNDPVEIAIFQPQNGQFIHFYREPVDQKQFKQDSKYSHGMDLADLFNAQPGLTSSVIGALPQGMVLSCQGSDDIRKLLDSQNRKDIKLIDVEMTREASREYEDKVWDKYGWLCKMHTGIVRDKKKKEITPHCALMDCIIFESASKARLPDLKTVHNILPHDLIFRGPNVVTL

SMILES | Potency | activity change, negative = inhibition
CCN(CC)C(C)CN1c2ccccc2Sc2ccccc21 (stereo not drawn) | inactive | 
CC1(C)OC[C@@H]2O[C@@]3(C(=O)O)OC(C)(C)O[C@H]3[C@@H]2O1 |  | 5.93%
NC(=O)N1c2ccccc2C=Cc2ccccc21 | inactive | 
CC1(C)OC(=O)NC1=O |  | 2.84%
COC(=O)c1cc(Cl)ccc1OC |  | 2.31%
CN(C)C(=O)Oc1ccc[n+](C)c1 | inactive | 
Cc1cc2cc3c(C)cc(=O)oc3c(C)c2o1 |  | 10.9%
CCCCCC=CCC=CCCCCCCCC(=O)OCC |  | -10.2%
C[C@@H](O)[C@H]1C(=O)N2C(C(=O)O)=C(SCCN=CN)C[C@H]12 | inactive | 
CCCCC(=O)OCC(=O)[C@H]1[C@H](C)C[C@H]2[C@@H]3C[C@H](F)C4=CC(=O)C=C[C@]4(C)[C@@]3(F)[C@@H](O)C[C@@]21C |  | 23.3%
NC(=O)COCCN1CCN(C(c2ccccc2)c2ccc(Cl)cc2)CC1 (stereo not drawn) |  | -4.63%
O=C(O)c1[nH]n(-c2ccc(S(=O)(=O)O)cc2)c(=O)c1N=Nc1ccc(S(=O)(=O)O)cc1 |  | -3.46%
O=c1cc[nH]c(=S)[nH]1 |  | -20%
CC(=O)NCc1c(I)c(NC(C)=O)c(I)c(C(=O)O)c1I |  | 3.2%
COc1cc(C(=O)NC2CCCNC2)cc(OC)c1OC (stereo not drawn) |  | 18%
O=c1c(-c2ccc(O)cc2)coc2cc(O)cc(O)c12 | inactive | 
CCOC(=O)O[C@]1(C(=O)OCCl)CC[C@H]2[C@@H]3CCC4=CC(=O)C=C[C@]4(C)[C@H]3[C@@H](O)C[C@@]21C |  | 30.4%
Cc1scc2c1N(C(=O)CN1CCN(C)CC1)c1ccccc1NC2=O | inactive | 
CC(=O)NS(=O)(=O)c1ccc(N)cc1 |  | 15.7%

SMILES | Potency | activity change, negative = inhibition
CC(=O)Nc1ccc(/C=N/NC(N)=S)cc1 |  | 7.61%
Cc1ccc2ccc(Cl)cc2n1 |  | 18.1%
CO[C@]12C[C@@H](COC(=O)c3cncc(Br)c3)CN(C)[C@@H]1Cc1cn(C)c3cccc2c13 |  | -0.826%
Nc1ccn(C[C@@H](CO)OCP(=O)(O)O)c(=O)n1 |  | 32.5% [at 24.7 µM]
CCCC(=O)OCOC(=O)C1=C(C)NC(C)=C(C(=O)OC)C1c1cccc(Cl)c1Cl (stereo not drawn) |  | 24.4%
CC1(C)O[C@@H]2C[C@H]3[C@@H]4C[C@H](F)C5=CC(=O)C=C[C@]5(C)[C@@]4(F)[C@@H](O)C[C@]3(C)[C@]2(C(=O)CO)O1 |  | 41.9%
Cc1cc(=O)c2c(O)c3c(O)cc(=O)c4c3c3c(cc(O)c1c23)C(C)(C)C=4O | inactive | 
CC1COc2c(N3CCN(C)CC3)c(F)cc3c(=O)c(C(=O)O)cn1c23 (stereo not drawn) | inactive | 
Cc1ccc(-c2ncc(Cl)cc2-c2ccc(S(C)(=O)=O)cc2)cn1 |  | 4.06%
CN1C(C(=O)Nc2ccccn2)=C(O)c2sccc2S1(=O)=O | inactive | 
CC(=O)OC(C)C[N+](C)(C)C (stereo not drawn) | inactive | 
CCCc1c2oc(C(=O)O)cc(=O)c2cc2c(=O)cc(C(=O)O)n(CC)c12 |  | 9.09%
Clc1cccc(C(c2ccc3nc[nH]c3c2)n2ccnc2)c1 (stereo not drawn) |  | 5.48%
O=C1C(O)=C(O)C(=O)C(O)=C1O |  | -48.7%
NC(CO)(CO)CO |  | -20.9%
NS(=O)(=O)c1cc(Cl)c(Cl)c(S(N)(=O)=O)c1 |  | -0.304%
O=C(OOC(=O)c1ccccc1)c1ccccc1 |  | -2.22%
CC1c2ccccc2CN1NC(=O)c1ccc(Cl)c(S(N)(=O)=O)c1 (stereo not drawn) |  | 13.3%
C[N+]1(C)CCCC(OC(=O)C(O)(c2ccccc2)c2ccccc2)C1 (stereo not drawn) |  | 9.14%

From PubChem BioAssay (NCATS)
